Experiment [1] in a line: Viability qHTS for spleen associated tyrosine kinase inhibitor (SYKi) naive MV4-11 cells (AID 1963823). Further: nearly all actives have a fitted effect of over 40% in size. Summed up: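 SYKi-naive MV4-11 AML cells, 500 per well, were exposed to library compounds for 72 hr at 37 C, 5% CO2. Viability was then read by CellTiter-Glo luminescence after 10 min at room temperature.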
Experiment [2] in a line: Viability qHTS for spleen associated tyrosine kinase inhibitor (SYKi) drug resistant MV4-11 cells (AID 1963824). Further: nearly all actives have a fitted effect of over 35% in size. Put shortly:
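CellTiter-Glo luminescence, read 10 min after reagent addition, reports viability after a 72 hr compound exposure. Cells are an MV4-11 line made resistant to SYK inhibition, seeded at 500 per well onto compound-containing plates.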

Records with an inconclusive call do not appear. Values without a mark were called inactive. The source made the active and inactive calls. The call rests on the fitted dose curve; in most records, active means well fitted cell-killing curve with a large enough effect; inconclusive means small, poorly fitted or top-dose-only effect, or effect the other way; inactive means no such curve, though single readings can be large or run the other way.
Potency means the concentration at half of the fitted maximal effect.

`CC(C)n1cc(-c2ccc(Oc3ccccc3)cc2)c2c(N)ncnc21`: the Potency is 0.092 µM (active) in experiment [1] and 0.206 µM (active) in experiment [2].
As to `CC1=COC(OC2OC(CO)C(O)C(O)C2O)C2C(CO)CC(OC(=O)/C=C/c3ccc(O)cc3)C12` (stereo not drawn), the Potency result in experiment [1] and in experiment [2] was “inactive” throughout.
For the compound `C=C1CCC[C@]2(C)C[C@]3(O)OC(=O)C(C)=C3C[C@@H]12`, the Potency result in experiment [1] and in experiment [2] was “inactive” in each case.
Regarding `C/C(=C\CC[C@@H](C)[C@H]1CC(O)[C@@]2(C)C3CC[C@H]4C(C)(C)[C@@H](OC5OCC(O)C(O)C5OC5OC(CO)C(O)C(O)C5O)CC[C@@]45C[C@@]35CC(O)[C@]12C)C(=O)O` (stereo partly drawn), the Potency result in experiment [1] and in experiment [2] was “inactive” in each case.
As for `C=C[C@H]1[C@H](O[C@@H]2O[C@H](CO)[C@@H](O)[C@H](O)[C@H]2O)OC=C2C(=O)N3Cc4c([nH]c5ccccc5c4=O)[C@@H]3C[C@H]21`, the Potency result in experiment [1] and in experiment [2] was “inactive” in each case.
With `CC(C)C1NC(=O)CNC(=O)C2CCCN2C(=O)C(Cc2c[nH]c3ccccc23)NC(=O)CNC(=O)C(C(O)c2ccc(O)cc2)NC(=O)CNC1=O` (stereo not drawn), the Potency entry in experiment [1] and in experiment [2] was “inactive” in each case.
In the case of `C[C@H]1[C@H](/C=C/c2ccc(-c3ccccc3C#N)cn2)[C@@H]2[C@@H](C)OC(=O)[C@@H]2C[C@@H]1C`, the figures for the Potency in experiment [1] and in experiment [2] were 8.2 µM (active) and 7.31 µM (active), respectively.
As to `CC(=O)/C=C/[C@H]1[C@](C)(O)[C@@H](O)[C@H](O)C2C(C)(C)CCC[C@@]21C` (stereo partly drawn), the Potency entry in experiment [1] and in experiment [2] was “inactive” each time.
Regarding `C=C1C[C@@]23CC[C@@H]4[C@](C)(C(=O)O)CCC[C@@]4(C)C2=CC[C@H]1C3`, the Potency result in experiment [1] and in experiment [2] was “inactive” throughout.
Take `CCOc1ccc(CCNC(=O)c2cc3sc(Cl)cc3n2C)cc1OCC`: the Potency entry in experiment [1] is “inactive”. For the same compound, the Potency in experiment [2] was 1.64 µM (active).
Consider `Cc1onc(C(=O)N2CCN(C(c3ccc(Cl)cc3)c3ccc(Cl)cc3)CC2)c1[N+](=O)[O-]`, for which the Potency in experiment [1] is 4.11 µM (active); in experiment [2], 4.61 µM (active).
The like results for `COc1cc(COC2OC(CO)C(O)C(O)C2O)cc(OC)c1O` (stereo not drawn) were, in that order, “inactive” and “inactive”.
The corresponding values for `Cc1cc(N2CCN(C(=O)Oc3ccc(-c4ccccc4)cn3)CC2)c2ccccc2n1` are 6.51 µM (active) and 5.8 µM (active).
The like results for `COc1cc2occc2c(O[C@@H]2O[C@H](CO)[C@@H](O)[C@H](O)[C@H]2O)c1CCC(=O)O` were, in that order, “inactive” and “inactive”.
On to `C[C@]1(OC(=O)/C=C\c2ccc(O)cc2)C[C@@H](O)[C@]2(O)C=CO[C@@H](O[C@@H]3O[C@H](CO)[C@@H](O)[C@H](O)[C@H]3O)C12` (stereo partly drawn), for which the Potency result in experiment [1] and in experiment [2] was “inactive” in each case.
Consider `CC(=O)OC1C=C(C(=O)O)C2(CO)CCC(C)C(C)(CCc3ccoc3)C2C1` (stereo not drawn), for which the Potency result in experiment [1] and in experiment [2] was “inactive” throughout.
Consider `COc1cc(Nc2nc3c(s2)CCCC3c2ccccc2)ccc1-n1cnc(C)c1` (stereo not drawn), for which the viability (% of control) in experiment [1] is 89.8% [at 9.25 µM]. Moreover, the viability, % of control in experiment [2] is 109% [at 9.25 µM].
Consider `COC(=O)C1=COC(OC2OC(CO)C(O)C(O)C2O)C2C(C)CC(=O)C12O` (stereo not drawn), for which the Potency entry in experiment [1] and in experiment [2] was “inactive” throughout.
On to `CC(=O)C1=C(C)N(c2cccc(C(F)(F)F)c2)C(=O)N[C@H]1c1ccc(C#N)nc1`, for which the viability (% of control) in experiment [1] was 83.3% [at 9.25 µM]. In addition, the viability, % of control in experiment [2] was 87% [at 9.25 µM].
The like results for `C=C1CC[C@@H]2[C@@](C)(CO[C@@H]3O[C@H](CO)C(O)[C@H](O)C3O)[C@H](O)CC[C@@]2(C)[C@@H]1CC/C(C)=C/CO` (stereo partly drawn) were, in that order, 93.2% [at 9.25 µM] and 101% [at 9.25 µM].
For the compound `COc1c2c(c(C)c3c1C(=O)OC3)OC1(C)CC(O)C34OC(OC)(CC(OC(C)=O)C3(C)C1C2)OC4(C)C` (stereo not drawn), the Potency result in experiment [1] and in experiment [2] was “inactive” throughout.
With `O=C(Nc1ccc(Cl)cc1F)c1ccccc1O`, the Potency in experiment [1] is 9.2 µM (active); in experiment [2] it was 7.31 µM (active).
As to `C[C@@H]1O[C@@H](O[C@H]2[C@H](O[C@H]3[C@H](O[C@H]4CC[C@@]5(C)C(CC[C@]6(C)C5CC=C5[C@@H]7CC(C)(C)C[C@@H](O)[C@]7(C)CC[C@]56C)[C@@]4(C)CO)O[C@H](C(=O)O)[C@@H](O)[C@@H]3O)O[C@H](CO)[C@H](O)[C@@H]2O)[C@H](O)[C@H](O)[C@H]1O` (stereo partly drawn), the viability (% of control) in experiment [1] is 74.1% [at 9.25 µM]. For the same compound, in experiment [2], the viability, % of control was 80.3% [at 9.25 µM].
As to `Cc1cn([C@H]2C[C@H](O)[C@@H](CO)O2)c(=O)nc1N`, the Potency result in experiment [1] and in experiment [2] was “inactive” throughout.
Take `CC(C)=C[C@@H]1[C@H](CO[C@@H]2O[C@H](CO)[C@@H](O)[C@H](O)[C@H]2O)C1(C)C`: the Potency in experiment [1] is 7.18 µM (active); in experiment [2], 4.53 µM (active).
The like results for `CC(=O)OC(C)C(C)(O)C(=O)O[C@@H]1CC[C@]2(C)CC(=O)C(=C(C)C)C[C@H]2[C@]1(C)OC(C)=O` (stereo partly drawn) were, in that order, 5.63 µM (active) and “inactive”.
The corresponding values for `CC[C@H](CO)Nc1nc(NCc2ccc(-c3ccccn3)cc2)c2ncn(C(C)C)c2n1` are 0.13 µM (active) and 0.259 µM (active).
For `O=C(OC[C@H]1O[C@@H](Oc2ccccc2CO)[C@H](O)[C@@H](O)[C@@H]1O)c1ccccc1`, the Potency result in experiment [1] and in experiment [2] was “inactive” throughout.
`OC[C@H]1O[C@@H](OCc2ccccc2)[C@H](O)[C@@H](O)[C@@H]1O`: the Potency result in experiment [1] and in experiment [2] was “inactive” in each case.

(Values after PubChem BioAssay (NCATS).)
